Where “and” joins values, the source holds several entries; their conditions need not be identical. Equal entries are not always repeated. Compounds without any hit were thinned out: in the full panel of roughly 83,000, 20% have a hit.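 A percent growth of 40 corresponds to 60% growth inhibition; 0 means no net growth; -100 means all cells died. Active threshold: below 10.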 Calls of active or inactive are those of the source.

Twelve compounds from PubChem BioAssay (NCI) can be followed below.

Some test systems named below: DU-145 prostate; K-562 leukemia; MALME-3M melanoma; MDA-MB-231 breast; RXF 393 renal; SF-268 CNS; SF-295 CNS; SF-539 CNS; UACC-257 melanoma; M14 melanoma.
Common to all, as to test: NCI-60 one-dose screen, 48 h (100 = growth as untreated, 0 = no growth, -100 = all killed)
Conditions in all cases: 10 µM

For the compound `Oc1ccccc1-c1ccccc1`, the growth in the assay with DU-145 prostate is 103% (inactive) and 113% (inactive); with K-562 leukemia it was 93.2% (inactive) and 97.2% (inactive); in the assay on MALME-3M melanoma it was 99.1% (inactive) and 106% (inactive); with MDA-MB-231 breast, 95% (inactive); with RXF 393 renal, 99% (inactive) and 106% (inactive); with SF-268 CNS it was 98% (inactive) and 104% (inactive). Besides, the growth is 105% (inactive) and 112% (inactive) in the assay with SF-295 CNS; 103% (inactive) in the assay with SF-539 CNS; 97.6% (inactive) and 97.1% (inactive) with UACC-257 melanoma; 113% (inactive) with M14 melanoma.
As for `ClCc1ccc2ccccc2n1`, the growth in the assay on DU-145 prostate is 102% (inactive); in the assay with K-562 leukemia it was 72.3% (inactive); in the assay with MALME-3M melanoma, 97.6% (inactive); with MDA-MB-231 breast, 102% (inactive); in the assay with RXF 393 renal, 95.5% (inactive); in the assay with SF-268 CNS, 80.5% (inactive). In addition, the growth in the assay with SF-295 CNS was 87.3% (inactive); with SF-539 CNS it was 106% (inactive); with UACC-257 melanoma, 104% (inactive); with M14 melanoma, 84.7% (inactive).
Take `O=C1C(=O)c2ccccc2-c2ccccc21`: the growth in the assay on DU-145 prostate is -100% (active); in the assay on K-562 leukemia, -37.4% (active); in the assay on MALME-3M melanoma it was -93.6% (active); in the assay with MDA-MB-231 breast it was -39% (active); with RXF 393 renal, -93.2% (active); with SF-268 CNS, -88.7% (active). Further, the growth in the assay on SF-295 CNS was -97.4% (active); with SF-539 CNS it was -92.7% (active); with UACC-257 melanoma, -95.6% (active); in the assay with M14 melanoma, -83.8% (active).
On to `CC(=O)Nc1c2sscc-2n(C)c1=O`, for which the growth is -100% (active) with DU-145 prostate; -72.9% (active) in the assay on K-562 leukemia; -89.7% (active) in the assay with MALME-3M melanoma; -92.4% (active) with MDA-MB-231 breast; -92.5% (active) in the assay with RXF 393 renal; -80.4% (active) in the assay with SF-268 CNS. Moreover, the growth with SF-295 CNS was -96.5% (active); in the assay on SF-539 CNS, -94.9% (active); in the assay on UACC-257 melanoma it was -44.5% (active); in the assay with M14 melanoma it was -96.7% (active).
With `O=S(=O)(F)c1ccc(Cl)cc1`, the growth with DU-145 prostate is 130% (inactive); in the assay on K-562 leukemia, 112% (inactive); in the assay on MALME-3M melanoma, 123% (inactive); with MDA-MB-231 breast it was 115% (inactive); in the assay with RXF 393 renal it was 112% (inactive); in the assay on SF-268 CNS, 97.6% (inactive). Besides, the growth was 114% (inactive) in the assay on SF-295 CNS, 99.7% (inactive) with SF-539 CNS, 99.1% (inactive) in the assay with UACC-257 melanoma and 104% (inactive) with M14 melanoma.
For the compound `COc1cc(/C=C/[N+](=O)[O-])cc(Br)c1OC`, the growth in the assay with DU-145 prostate was 66.5% (inactive); with K-562 leukemia it was 4.74% (active); in the assay with MALME-3M melanoma, 98.1% (inactive); in the assay on MDA-MB-231 breast, 7.14% (active); with RXF 393 renal, -80.5% (active); with SF-268 CNS it was 32% (inactive). The growth is 78.3% (inactive) in the assay on SF-295 CNS, 28.5% (inactive) in the assay with SF-539 CNS, -13.2% (active) in the assay on UACC-257 melanoma and -72.1% (active) in the assay with M14 melanoma.
Regarding `COc1cc(/C=C(/C)[N+](=O)[O-])ccc1O`, the growth in the assay with DU-145 prostate is 21.7% (inactive) and 17.1% (inactive); with K-562 leukemia it was 2.31% (active) and 1.66% (active); in the assay on MALME-3M melanoma it was 40% (inactive) and 1.16% (active); with MDA-MB-231 breast, 66.3% (inactive) and 50.5% (inactive); in the assay with RXF 393 renal it was -57.5% (active) and -94.8% (active); in the assay on SF-268 CNS, 47.5% (inactive) and 87.3% (inactive). For the same compound, the growth is 99.2% (inactive) in the assay with SF-295 CNS; 57.2% (inactive) and 20.3% (inactive) with SF-539 CNS; 18.2% (inactive) and -56% (active) in the assay with UACC-257 melanoma; 39.6% (inactive) with M14 melanoma.
As for `COc1ccccc1/C=C/[N+](=O)[O-]`, the growth in the assay with DU-145 prostate is 48.2% (inactive); in the assay with K-562 leukemia, 33.8% (inactive); in the assay on MALME-3M melanoma, 97.5% (inactive); in the assay with MDA-MB-231 breast it was 73% (inactive); with RXF 393 renal it was 1.37% (active); in the assay on SF-268 CNS, 76.1% (inactive). Further, the growth is 93.9% (inactive) in the assay with SF-295 CNS, 64% (inactive) in the assay with SF-539 CNS, 71.8% (inactive) with UACC-257 melanoma and 59.8% (inactive) with M14 melanoma.
`CC/C(=C/c1ccc(OC)cc1OC)[N+](=O)[O-]`: the growth with DU-145 prostate is 39.1% (inactive); in the assay on K-562 leukemia it was 3.65% (active); in the assay on MALME-3M melanoma it was 8.59% (active); in the assay with MDA-MB-231 breast, 18.4% (inactive); in the assay on RXF 393 renal it was -59.6% (active); with SF-268 CNS it was 41.5% (inactive). Moreover, the growth in the assay with SF-295 CNS is 101% (inactive); in the assay on SF-539 CNS, -1.55% (active); in the assay on UACC-257 melanoma, 45.8% (inactive); in the assay on M14 melanoma, 54% (inactive).
As for `Cc1cc(C(C)(C)c2ccc(O)c(C)c2)ccc1O`, the growth with DU-145 prostate was 107% (inactive); in the assay on K-562 leukemia, 80.8% (inactive); in the assay with MALME-3M melanoma it was 88.4% (inactive); in the assay with MDA-MB-231 breast, 80.5% (inactive); in the assay with RXF 393 renal, 93.5% (inactive); in the assay with SF-268 CNS, 90.3% (inactive). Further, the growth with SF-295 CNS was 104% (inactive); with SF-539 CNS it was 92.2% (inactive); in the assay with UACC-257 melanoma it was 81.7% (inactive); with M14 melanoma, 106% (inactive).
Take `COc1cc2c(cc1OC)C13CCN4CC5=CCOC6CC(=O)N2C1C6C5CC43` (stereo not given): the growth was 123% (inactive) and 116% (inactive) in the assay with DU-145 prostate; 124% (inactive) and 74.9% (inactive) in the assay with K-562 leukemia; 126% (inactive) and 103% (inactive) in the assay on MALME-3M melanoma; 111% (inactive) and 87.4% (inactive) with MDA-MB-231 breast; 127% (inactive) in the assay with RXF 393 renal; 103% (inactive) with SF-268 CNS. The growth in the assay on SF-295 CNS is 105% (inactive) and 134% (inactive); in the assay on SF-539 CNS, 96.8% (inactive) and 80.2% (inactive); in the assay with UACC-257 melanoma, 104% (inactive); in the assay with M14 melanoma, 107% (inactive) and 108% (inactive).
Regarding `C=C1C(=O)O[C@@H]2C[C@@H](C)[C@@H]3C=CC(=O)[C@@]3(C)[C@@H](O)[C@H]12`, the growth is -100% (active) in the assay on DU-145 prostate; -56.9% (active) in the assay with K-562 leukemia; -76.6% (active) with MALME-3M melanoma; -63.2% (active) in the assay on MDA-MB-231 breast; 1.51% (active) with RXF 393 renal; -45% (active) in the assay on SF-268 CNS. Besides, the growth was -35.8% (active) in the assay on SF-295 CNS, -73.3% (active) with SF-539 CNS, 1.25% (active) with UACC-257 melanoma and -64.8% (active) with M14 melanoma.
